rTrxR1 inhibitor: rat TrxR1 inhibition; O89049; recombinant rTrxR1, NADPH fluorescence consumption, selenite substrate; Potency, µM (top dose mostly 114 µM), for the others: at the top dose activity change, negative = inhibition, most hits filed as inhibitors; hit rate 1% among 390,000; AID 588453; note: nearly all actives have a fitted effect of over 65% in size
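Rat TrxR1 (90 nM in the dispensed reagent) was pre-reduced with 400 uM NADPH for 5 min at room temperature, then incubated with compound for 15 min. After 400 uM selenite was added, NADPH fluorescence (Ex 340/Em 450 nm) was followed for 8 min.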
TrxR1 substrate: is turned over as a substrate by rat TrxR1; purified TrxR1 substrate turnover, NADPH consumption readout; O89049; hit rate 0.01% among 390,000; Potency, µM (highest dose often 114 µM), inactives show at the top dose activity change, negative = substrate turnover; note: nearly all actives have a fitted effect of over 50% in size
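Rat TrxR1, dispensed at 90 nM, was prereduced with 400 uM NADPH (final) for 5 min at ~22 deg C, then incubated with compound 15 min before 400 uM selenite. A first-read NADPH fluorescence drop versus no-compound background flagged substrates.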
GALK inhibitor: galactokinase (human) inhibition. Purified GALK, Kinase-Glo residual ATP luminescence. Potency, µM (top dose mostly 57.5 µM), for the others: at the top dose activity change, negative = inhibition, actives largely listed as inhibitors. hit rate 0.007% among 270,000
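Kinase-Glo Plus luminescence measured ATP left after a 1 h room-temperature reaction. The reaction used 5 nM GALK, 100 uM galactose and 35 uM ATP at pH 8.0 (20 mM HEPES, 5 mM MgCl2, 60 mM NaCl, 1 mM DTT, 0.01% BSA).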
NPSR antagonist: blocks cAMP signaling of the human neuropeptide S receptor; Q6W5P4; CHO-NPSR cells, cAMP TR-FRET, antagonist mode; Potency, µM (highest dose often 38.3 µM), for the others: at the highest dose activity change, negative = inhibition, hits mostly inhibitors; hit rate 1% among 220,000; AID 1461; note: nearly all actives have a fitted effect of over 50% in size
Target sequence (Q6W5P4 whole entry, looked up): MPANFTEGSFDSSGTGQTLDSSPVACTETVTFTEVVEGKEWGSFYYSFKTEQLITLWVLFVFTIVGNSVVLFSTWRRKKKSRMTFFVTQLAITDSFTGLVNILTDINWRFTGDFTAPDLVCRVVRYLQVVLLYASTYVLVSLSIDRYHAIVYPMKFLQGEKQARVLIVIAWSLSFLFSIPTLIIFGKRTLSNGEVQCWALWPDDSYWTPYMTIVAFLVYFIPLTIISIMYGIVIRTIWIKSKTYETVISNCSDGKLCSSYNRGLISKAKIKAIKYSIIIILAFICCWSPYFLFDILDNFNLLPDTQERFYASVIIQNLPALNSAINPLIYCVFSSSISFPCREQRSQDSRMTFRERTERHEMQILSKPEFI
* hit, by the source's call; ? = inconclusive; . = not tested or not shown; [ ] = remark or other dose. An excerpt weighted towards active compounds, which were near 1.2% of everything screened. Calls come from the whole dose curve; as a rule, active = well fitted curve in the direction sought with a large enough effect; inconclusive = small, poorly fitted or top-dose-only effect, or another doubt; inactive = no such curve, though single readings can be large; an effect the other way counts as inactive or inconclusive. % is set by controls: 0 for no effect and ±100 for the full control effect; potency is the fitted concentration of half-maximal effect.

SMILES	rTrxR1 inhibitor	TrxR1 substrate	GALK inhibitor	NPSR antagonist
Cc1sc2ccccc2[n+]1Cc1ccccc1	2%	7%	.	.
CC(=O)N(C)c1ccc(/C=C2\C=Cc3ccccc32)cc1	?	-4%	.	.
C(=C\c1ccnc2ccccc12)/c1cc2c3c(c1)CCCN3CCC2	-12%	11%[0.0914 µM]	.	.
O=C(c1ccccc1)c1sc(N2CCCCCC2)nc1-c1ccccc1	17%[57.1 µM]	-14%	1%	?
CN(C)c1ccc(N=Cc2nc(-c3ccccc3)oc2OC(=O)c2cccc(Cl)c2)cc1	-23%	0%	1%	-41%
OCCn1c(CSc2nnc(-c3ccco3)n2-c2ccccc2)nc2ccc(Cl)cc21	20µM*	6%	-3%	-5%[46.1 µM]
CCCCNC(=O)C(CC)Sc1nnc(-c2ccc(OC)c(OC)c2)c(-c2ccc(OC)c(OC)c2)n1 (stereo unspecified)	15%[57.1 µM]	-1%[57.1 µM]	.	.
CC(C)(C)n1ncc2c(=O)n(Cc3ccc([S+](=O)([O-])N4CCOCC4)cc3)cnc21	-10%	-3%	.	.
Cc1ccc(S(=O)(=O)Cc2ccc(C(=O)N3CCc4ccccc4C3)o2)cc1	71µM*	-7%	-1%	-16%[46.1 µM]
CCOc1cccc2cc(-c3nnc(NCc4ccco4)s3)c(=O)oc12	7.9µM*	12%[57.1 µM]	-1%	5%[46.1 µM]
CC(OC(=O)c1cccs1)C(=O)NCc1ccco1 (stereo unspecified)	-9%[57.1 µM]	4%[57.1 µM]	9%	-5%[46.1 µM]
CS(=O)(=O)c1ccc(C(=O)OCc2nnc(-c3ccccc3)o2)cc1[N+](=O)[O-]	1µM*	5%	4%	-30%
COc1cccc(NC(=O)CCN2C(=O)c3ccccc3Sc3ncccc32)c1	71µM*	-2%	-3%	.
CCN1CCN(C(c2ccc(SC)cc2)c2c(O)cc(C)n(CCOC)c2=O)CC1 (stereo unspecified)	25µM*	4%[57.1 µM]	.	.
Cc1ccc(/C=C(\C#N)C(=O)NC(C)C)o1	-8%	-18%	0%	-4%
COc1ccccc1-c1cc(C(F)(F)F)nc(S(=O)(=O)CCCC(=O)Nc2cc(OC)c(OC)c(OC)c2)n1	22µM*	-5%	.	.
COc1ccc(N2CCN(CCC(N)=O)CC2)cc1	10%[57.1 µM]	10%[57.1 µM]	1%	-5%[46.1 µM]
COC(=O)CC1C(=O)NC2CCCCC2N1C(=O)CCl (stereo unspecified)	20µM*	6%	3%	4%
COc1ccc(CCn2c(=S)[nH]c(=O)c3cccnc32)cc1OC	-16%	-4%	.	.
CC1C/C(=C/c2ccccn2)C(=O)/C(=C/c2ccccn2)C1 (stereo unspecified)	?	5%[57.1 µM]	-2%	?
O=C1C=CC(=O)N1c1ccc2c(c1)C(NC(=O)C(F)(F)F)c1ccccc1-2 (stereo unspecified)	1.8µM*	4%	.	.
C[n+]1c(/C=C/c2ccc(F)cc2)ccc2ccccc21	?	-13%	.	.
O=C(NC1=C(NC2CCS(=O)(=O)C2)C(=O)c2ccccc2C1=O)c1ccccc1 (stereo unspecified)	50µM*	32µM*	-3%	-40%
COc1cc(OC)cc(C(=O)Nc2ccc(NC(=O)c3ccco3)c(C)c2)c1	25µM*	-3%	18%	.
CCOC(=O)c1c(NC(C)=O)sc2c1CCC(C=O)=C2Sc1ccccc1	1.3µM*	6%	1%	?
SMILES	rTrxR1 inhibitor	TrxR1 substrate	GALK inhibitor	NPSR antagonist
O=[N+]([O-])c1cccnc1S(=O)(=O)c1ccccc1	1.1µM*	1%	-7%	.
O=[N+]([O-])c1cccc(C2Nc3cccc4cccc(c34)N2)c1	50µM*	-8%	-4%	-11%
Nc1ncnc2oc(-c3ccoc3)c(-c3ccco3)c12	50µM*	25%	.	.
CCOc1cccc2sc(N(CCCN(C)C)C(=O)c3ccc(S(=O)(=O)N(C)c4ccccc4)cc3)nc12	0%	-2%	0%	10µM*
Cc1ccc(C(=O)Oc2oc(-c3ccco3)nc2C=Nc2ccc(Cl)cc2)cc1	1.8µM*	-2%	-5%	-29%[46.1 µM]
Cc1nc2ccc(S(=O)(=O)N(CC(=O)Nc3ccc(Cl)cc3)Cc3ccccc3)cc2s1	6%[57.1 µM]	-3%[57.1 µM]	.	.
Cc1ccc(-c2ccc(CCC(=O)O)o2)cc1	22µM*	11%	3%	-9%[46.1 µM]
Cc1[nH]c2ccc(F)cc2c1CCN(Cc1cccnc1)C(=S)Nc1ccc(F)cc1	12%	-7%	2%	10µM*
COc1cccc(CNc2ccc(F)c(Cl)c2)c1O	10%	3%	-2%	10µM*
CCc1ccc2[nH]c(=O)c(C3C(C#N)=C(N)Oc4c3ccc3cccnc43)cc2c1 (stereo unspecified)	45µM*	12%	0%	-22%[46.1 µM]
Nc1ncnc(Sc2ncccn2)c1[N+](=O)[O-]	1.4µM*	-1%	2%	-22%
NN/C(=C\[N+](=O)[O-])Nc1ccccc1	16µM*	0%	11%	-4%
O=Cc1s/c(=N\S(=O)(=O)c2ccccc2)n(CCCCl)c1Cl	?	5%	-2%	10µM*
C=CC(=O)N1C/C(=C/c2ccccc2)C(=O)/C(=C\c2ccccc2)C1	4µM*	3%[11.4 µM]	.	.
O=S(=O)(c1ccccc1)c1nc(-c2ccc(F)cc2)oc1N1CCCCCC1	16%	-4%	.	.
CC(=O)Nc1ccc(SC[C@H](Cc2ccccc2)N2CC[C@@H](N)CCC2=O)cc1	-18%	-8%	.	.
Fc1cccc(Cl)c1CNc1ccc(N2CCCC2)cc1	4µM*	3%[57.1 µM]	0%	-31%
CC(C)Oc1ccc(C(=O)CCN2CCOCC2)cc1	3.5µM*	5%	.	.
CC(=O)N1CCc2nc3sc(C(=O)c4ccc(F)cc4)c(N)c3c(C(F)(F)F)c2C1	4%	-13%	.	.
O=C(NC(c1ccccc1)c1ccccc1)c1ccc(Br)o1	2%	-9%[57.1 µM]	-3%	-21%[46.1 µM]
O=C(CSc1ncc2c(n1)-c1cc(Cl)ccc1N(Cc1ccccc1)S2(=O)=O)NCCc1ccccc1	14%[57.1 µM]	10%[57.1 µM]	.	.
O=C(Nc1ccc2c(c1)CCC2)C1CCN(c2c3c(nc4ncnn24)CCC3)CC1	-5%	7%[57.1 µM]	-5%	-6%[46.1 µM]
O=[N+]([O-])c1ccc2nc(-c3ccncc3)[nH]c2c1	-15%	-10%	8%	8%
Cc1ccc2nc(/C(C#N)=C\c3ccc(N4CCOCC4)o3)[nH]c2c1	13µM*	5%	0%	-9%
O=C(C[n+]1ccccc1Cl)c1ccc(Br)cc1	-15%	1%	.	.
COc1cccc(CCc2nnc(CCC(=O)N3CCN(Cc4ccccn4)CC3)o2)c1	32µM*	6%	-1%	-10%
CCN(CC)CCNC(=O)C1CCN(c2nn3cc(-c4ccc(F)cc4)nc3s2)CC1	13%	7%	.	.
CCC(=O)N1CCc2cc(S(=O)(=O)NC(Cc3ccccc3)C(=O)NCc3cccc(OC)c3)ccc21 (stereo unspecified)	10%	2%	.	.
COc1cccc(C(=O)C(C#N)=C(SC)SC)c1	20µM*	-1%	-1%	?
